Data reported in PubChem BioAssay AID1159580 (chemical genetic matrix, 2015).
“And” between values parts separate entries of the source, which are not always exact repeats. Equal values may be shown once. Hit rate of the full screen: of about 5,500 compounds, about 2,000 (36%) were called active. Roughly 18% stayed inconclusive and do not appear here. Rule as the data show it: active = normalized growth mostly below about 0.91 (no sharp cut-off); inconclusive = no clear call, values can overlap the other calls; inactive = mostly above about 0.92. Some of the results follow. Where a structure was tested more than once in an assay, its records may differ in their call.

Test: chemical genetic growth profiling, strain panel (AID 1159580);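 also: tested at 20 µM; growth read once vehicle control cultures reached saturation at 30 °C; 1 = growth at the plate median or of vehicle wells; lower values mean less growth of the strain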
Conditions: S. cerevisiae deletion strains, growth OD
[1] = locus YAL013W, strain DEP1, stronger effect = lower value
[2] = locus YDR150W, strain NUM1, stronger effect = lower value
[3] = locus YHR030C, strain SLT2, stronger effect = lower value
[4] = locus YHR079C, strain IRE1, stronger effect = lower value
[5] = locus YJL095W, strain BCK1, stronger effect = lower value
[6] = locus YJR066W, strain TOR1, stronger effect = lower value
[7] = locus YJR075W, strain HOC1, stronger effect = lower value
[8] = locus YLR113W, strain HOG1, stronger effect = lower value
[9] = locus YMR307W, strain GAS1, stronger effect = lower value
[10] = locus YNL128W, strain TEP1, stronger effect = lower value
[11] = locus YNL153C, strain GIM3, stronger effect = lower value
[12] = locus YNL183C, strain NPR1, stronger effect = lower value
[13] = locus YOR231W, strain MKK1, stronger effect = lower value
[14] = locus YPL256C, strain CLN2, stronger effect = lower value

Measured: normalized growth

O=C(O)c1ccccc1Nc1cccc(OCc2ccc3ccccc3n2)c1
inactive: [1] 0.996 | locus YAL040C, strain CLN3, stronger effect = lower value 0.932 | locus YCL061C, strain MRC1 (second series), stronger effect = lower value 0.997 | [2] 1 | locus YDR363W, strain ESC2, stronger effect = lower value 1 | locus YER002W, strain NOP16, stronger effect = lower value 1.01 | locus YGR078C, strain PAC10, stronger effect = lower value 0.967 | [3] 1.03 | [4] 1.03 | [5] 1.05 | [6] 0.968 | [7] 1.01 | [8] 1.01 | locus YMR263W, strain SAP30, stronger effect = lower value 0.999 | [9] 1.04 | [10] 0.957 | [11] 1.04 | locus YNL175C, strain NOP13, stronger effect = lower value 0.94 | [12] 0.981 | locus YNL197C, strain WHI3, stronger effect = lower value 0.934 | locus YNL224C, strain SQS1, stronger effect = lower value 0.95 | locus YNL322C, strain KRE1, stronger effect = lower value 1.02 | locus YOR083W, strain WHI5 (second series), stronger effect = lower value 0.959 | [13] 1.02 | locus YPL241C, strain CIN2, stronger effect = lower value 0.989 | [14] 1.02

O=C(O)c1ccccc1Nc1cccc(C(F)(F)F)c1
0.134 (active) and 0.985 (inactive): [3]
inactive: locus YBR023C, strain chs3, stronger effect = lower value 0.924 | locus YBR229C, strain ROT2, stronger effect = lower value 0.983 | locus YCL029C, strain bik1, stronger effect = lower value 0.999 | locus YDL101C, strain DUN1, stronger effect = lower value 0.972 | locus YDL185W, strain tfp1, stronger effect = lower value 0.979 | locus YDL192W, strain arf1, stronger effect = lower value 0.974 | locus YDR101C, strain arx1, stronger effect = lower value 0.984 | [2] 0.996 | locus YDR162C, strain NBP2, stronger effect = lower value 0.852 | locus YDR195W, strain ref2 0.998 | locus YDR318W, strain mcm21, stronger effect = lower value 0.959 | locus YDR388W, stronger effect = lower value 0.975 | locus YEL061C, strain CIN8, stronger effect = lower value 0.952 | locus YER110C, stronger effect = lower value 1.01 | locus YGL078C, strain dbp3, stronger effect = lower value 0.979 | locus YGL086W, strain mad1, stronger effect = lower value 0.96 | locus YGL248W, strain PDE1, stronger effect = lower value 0.92 | locus YGR135W, strain pre9, stronger effect = lower value 0.895 | locus YHR013C, strain ard1, stronger effect = lower value 0.988 | locus YHR079C, strain IRE1 (second series), stronger effect = lower value 0.988 | locus YHR094C, strain hxt1, stronger effect = lower value 1 | locus YHR200W, strain rpn10, stronger effect = lower value 0.95 | locus YIL073C, strain SPO22, stronger effect = lower value 0.858 | locus YIL125W, strain kgd1, stronger effect = lower value 0.981 | locus YIR030C, strain dcg1, stronger effect = lower value 0.965 | locus YJL134W, strain LCB3, stronger effect = lower value 0.994 | locus YJL168C, strain set2, stronger effect = lower value 0.99 | locus YJL187C, strain SWE1 (second series), stronger effect = lower value 0.941 | [7] 0.93 | locus YKL009W, strain mrt4, stronger effect = lower value 0.896 | locus YKL068W, stronger effect = lower value 0.99 | locus YKL085W, strain MDH1 (second series), stronger effect = lower value 0.957 | locus YKL085W, strain MDH1, stronger effect = lower value 0.957 | locus YKL190W, strain CNB1, stronger effect = lower value 0.962 | locus YLR039C, strain RIC1, stronger effect = lower value 0.808 | locus YLR058C, strain SHM2, stronger effect = lower value 0.951 | locus YLR102C, strain apc9, stronger effect = lower value 0.982 | locus YLR262C, strain YPT6, stronger effect = lower value 0.821 | locus YLR268W, strain sec22, stronger effect = lower value 0.914 | locus YLR357W, strain rsc2, stronger effect = lower value 0.873 | locus YLR371W, strain rom2, stronger effect = lower value 0.987 | locus YML016C, strain PPZ1, stronger effect = lower value 0.991 | locus YML032C, strain rad52, stronger effect = lower value 0.933 | locus YML124C, strain tub3, stronger effect = lower value 0.97 | locus YMR078C, strain ctf18, stronger effect = lower value 0.98 | locus YMR223W, strain ubp8, stronger effect = lower value 0.945 | [9] 0.842 | locus YNL067W, strain RPL9B, stronger effect = lower value 0.967 | [10] 1.01 | [11] 0.937 | locus YNL248C, strain rpa49, stronger effect = lower value 0.921 | locus YNL250W, strain rad50, stronger effect = lower value 0.994 | locus YNL271C, strain bni1, stronger effect = lower value 0.982 | locus YNL298W, strain CLA4, stronger effect = lower value 0.928 | locus YNR052C, strain pop2, stronger effect = lower value 0.993 | locus YOL012C, strain htz1 0.909 | locus YOL147C, strain pex11, stronger effect = lower value 0.975 | locus YOR061W, strain CKA2, stronger effect = lower value 0.947 | locus YOR069W, strain VPS5, stronger effect = lower value 0.991 | locus YOR136W, strain idh2, stronger effect = lower value 0.983 | locus YOR144C, strain elg1, stronger effect = lower value 0.978 | locus YOR316C, strain cot1, stronger effect = lower value 0.988 | locus YPL106C, strain sse1, stronger effect = lower value 0.968 | locus YPR119W, strain clb2, stronger effect = lower value 0.988 | locus YPR141C, strain kar3, stronger effect = lower value 0.99 | locus YPR163C, strain tif3, stronger effect = lower value 0.952 | locus YPR167C, strain met16, stronger effect = lower value 0.944 | strain wtn01, stronger effect = lower value 0.954
0.119 (active) and 0.83 (inactive): [5]
active: [1] 0.857 | locus YAL021C, strain ccr4, stronger effect = lower value 0.847 | locus YAL026C, strain drs2, stronger effect = lower value 0.837 | locus YAL030W, strain snc1, stronger effect = lower value 0.817 | locus YBL061C, strain skt5, stronger effect = lower value 0.845 | locus YBR009C, strain hhf1, stronger effect = lower value 0.848 | locus YBR021W, strain FUR4, stronger effect = lower value 0.764 | locus YBR171W, strain sec66, stronger effect = lower value 0.69 | locus YBR231C, strain swc5, stronger effect = lower value 0.827 | locus YBR279W, strain paf1, stronger effect = lower value 0.859 | locus YCL011C, strain gbp2, stronger effect = lower value 0.86 | locus YCL016C, strain dcc1, stronger effect = lower value 0.87 | locus YCL069W, strain vba3, stronger effect = lower value 0.834 | locus YCR088W, strain abp1, stronger effect = lower value 0.793 | locus YDL005C, strain med2, stronger effect = lower value 0.882 | locus YDL035C, strain GPR1, stronger effect = lower value 0.844 | locus YDL040C, strain nat1, stronger effect = lower value 0.852 | locus YDL074C, strain BRE1, stronger effect = lower value 0.768 | locus YDR001C, strain nth1, stronger effect = lower value 0.805 | locus YDR069C, strain doa4, stronger effect = lower value 0.896 | locus YDR137W, strain rgp1, stronger effect = lower value 0.623 | locus YDR159W, strain sac3, stronger effect = lower value 0.661 | locus YDR297W, strain sur2, stronger effect = lower value 0.849 | locus YDR334W, strain swr1, stronger effect = lower value 0.788 | locus YDR335W, strain msn5, stronger effect = lower value 0.849 | locus YDR392W, strain spt3, stronger effect = lower value 0.721 | locus YDR502C, strain sam2, stronger effect = lower value 0.915 | locus YEL003W, strain gim4, stronger effect = lower value 0.842 | locus YEL037C, strain rad23, stronger effect = lower value 0.831 | locus YEL061C, strain CIN8 (second series), stronger effect = lower value 0.815 | locus YER015W, strain faa2, stronger effect = lower value 0.869 | locus YER016W, strain bim1, stronger effect = lower value 0.837 | locus YER111C, strain swi4, stronger effect = lower value 0.829 | locus YER155C, strain BEM2 (second series), stronger effect = lower value 0.763 | locus YER155C, strain BEM2, stronger effect = lower value 0.914 | locus YER167W, strain BCK2, stronger effect = lower value 0.833 | locus YFR010W, strain ubp6, stronger effect = lower value 0.858 | locus YGL167C, strain pmr1, stronger effect = lower value 0.751 | locus YGL173C, strain kem1, stronger effect = lower value 0.843 | locus YGL227W, strain vid30, stronger effect = lower value 0.812 | locus YGL240W, strain doc1, stronger effect = lower value 0.853 | locus YGL253W, strain hxk2, stronger effect = lower value 0.811 | locus YGR229C, strain SMI1, stronger effect = lower value 0.727 | locus YGR252W, strain gcn5, stronger effect = lower value 0.645 | locus YHR027C, strain rpn1, stronger effect = lower value 0.862 | [4] 0.126 | locus YHR129C, strain ARP1, stronger effect = lower value 0.918 | locus YHR142W, strain chs7, stronger effect = lower value 0.775 | locus YIL066C, strain RNR3, stronger effect = lower value 0.824 | locus YJL092W, strain hpr5, stronger effect = lower value 0.801 | locus YJL095W, strain BCK1 (second series), stronger effect = lower value 0.848 | locus YJL115W, strain asf1, stronger effect = lower value 0.843 | locus YJL129C, strain trk1, stronger effect = lower value 0.565 | locus YJL154C, strain vps35, stronger effect = lower value 0.792 | locus YJL164C, strain tpk1, stronger effect = lower value 0.873 | locus YJL166W, strain qcr8, stronger effect = lower value 0.853 | locus YJL187C, strain SWE1, stronger effect = lower value 0.833 | locus YJR043C, strain POL32, stronger effect = lower value 0.775 | [6] 0.00921 | locus YKL160W, strain elf1, stronger effect = lower value 0.835 | locus YKR001C, strain vps1, stronger effect = lower value 0.85 | locus YKR026C, strain gcn3, stronger effect = lower value 0.79 | locus YKR091W, strain srl3, stronger effect = lower value 0.826 | locus YLL001W, strain dnm1, stronger effect = lower value 0.833 | locus YLL026W, stronger effect = lower value 0.829 | locus YLL041C, strain sdh2, stronger effect = lower value 0.803 | locus YLR027C, strain aat2, stronger effect = lower value 0.865 | [8] 0.137 | locus YLR221C, strain rsa3, stronger effect = lower value 0.838 | locus YLR258W, strain gsy2, stronger effect = lower value 0.83 | locus YLR262C, strain YPT6 (second series), stronger effect = lower value 0.634 | locus YLR320W, strain mms22, stronger effect = lower value 0.833 | locus YLR330W, strain CHS5, stronger effect = lower value 0.883 | locus YLR342W, strain FKS1 (second series), stronger effect = lower value 0.713 | locus YLR342W, strain FKS1, stronger effect = lower value 0.831 | locus YLR370C, strain arc18, stronger effect = lower value 0.808 | locus YLR384C, strain iki3, stronger effect = lower value 0.818 | locus YLR418C, strain cdc73, stronger effect = lower value 0.729 | locus YML120C, strain ndi1, stronger effect = lower value 0.842 | locus YMR058W, strain fet3, stronger effect = lower value 0.824 | locus YMR125W, strain sto1, stronger effect = lower value 0.835 | locus YMR129W, stronger effect = lower value 0.812 | locus YMR205C, strain PFK2, stronger effect = lower value 0.81 | locus YMR231W, strain pep5, stronger effect = lower value 0.817 | locus YNL071W, strain lat1, stronger effect = lower value 0.849 | [12] 0.0159 | locus YNL209W, strain ssb2, stronger effect = lower value 0.862 | locus YNL233W, strain BNI4, stronger effect = lower value 0.852 | locus YNL307C, strain MCK1, stronger effect = lower value 0.695 | locus YNL322C, strain KRE1 (second series), stronger effect = lower value 0.801 | locus YNR049C, strain mso1, stronger effect = lower value 0.813 | locus YOR001W, strain rrp6, stronger effect = lower value 0.872 | locus YOR070C, strain gyp1, stronger effect = lower value 0.848 | locus YOR080W, strain dia2, stronger effect = lower value 0.847 | locus YOR083W, strain WHI5, stronger effect = lower value 0.834 | locus YOR106W, strain vam3, stronger effect = lower value 0.821 | locus YOR184W, strain ser1, stronger effect = lower value 0.819 | [13] 0.105 | locus YOR265W, strain rbl2, stronger effect = lower value 0.843 | locus YOR270C, strain vph1, stronger effect = lower value 0.674 | locus YOR290C, strain snf2, stronger effect = lower value 0.852 | locus YPL051W, strain arl3, stronger effect = lower value 0.831 | locus YPL078C, strain atp4, stronger effect = lower value 0.807 | locus YPL240C, strain hsp82, stronger effect = lower value 0.836 | [14] 0.116
